In the library only some 20% were active in any assay of this set; here they are far more common.
Pf growth 48h: P. falciparum growth inhibition at 48 hours (one generation); P. falciparum luciferase growth in erythrocytes, 48 h; AID 504832; Potency, µM (titrated, usually from 28.7 µM), hits mostly inhibitors; actives 5.9% (n = 310,000)
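Luminescence readout; reporter = integrated firefly luciferase in P. falciparum. RBC culture at 2% hematocrit, 0.1% parasitemia final, 37 C/5% CO2; decreased signal taken as growth inhibition.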
Pf growth 96h: P. falciparum growth inhibition at 96 hour, primary screen for plastid delayed-death inhibitors; Potency, µM (series often up to 28.7 µM), hits mostly inhibitors; AID 504834; actives 6.9% (n = 320,000); P. falciparum luciferase reporter growth, 96 h
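Two parasite generations (96 h, 37 C, 5% CO2) of compound exposure in infected erythrocytes (0.05% parasitemia, 2% hematocrit). Luciferase-reporter P. falciparum; decreased luminescence indicates inhibited growth, aimed at apicoplast-acting delayed death.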
Cycloheximide cs: counter-screen for Shiga toxin inhibitors: cycloheximide protein synthesis inhibition; max response, %; actives 12% (n = 300,000); cell reporter, cycloheximide protein synthesis inhibition counterscreen; AID 2314; in the data active = max response mostly above about 13%, no sharp cut-off; inactive = mostly below about 14%; note: read at 38.3 µM for the half of the compounds with a filed dose
Shiga inhibitor: Shiga toxin inhibition; inhibition, % at 38.7 µM; actives 9.2% (n = 290,000); Vero cells, Shiga toxin protein synthesis inhibition reporter; in the data active = inhibition mostly above about 28%, no sharp cut-off; inactive = mostly below about 43%
HCMV antiviral: human cytomegalovirus inhibition | activity change, negative = inhibition, % at 57.5 µM | AID 1259415 | HFF cells, HCMV-luciferase reporter, 72 h; active compounds read low | actives 4.5% (n = 410,000); in the data active = activity change below about -60%; inconclusive = no clear call, values can overlap the other calls; inactive = above about -39%
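Steps: HFFs plated, 16 h 37C; compounds added; HCMV-luciferase added to MOI 1 PFU/cell; 72 h 37C; OneGlo reagent, 5 min room temperature; luminescence read, normalized to controls.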
Numbers stand for hits; - = inactive; ? = inconclusive; . = no result given; [ ] = remark or other dose. Unless noted, calls come from the whole dose curve; as a rule, active = well fitted inhibition curve with a large enough effect; inconclusive = small, poorly fitted or top-dose-only effect, or another doubt; inactive = no such curve, though single readings can be large or run the other way.

SMILES | Pf growth 48h | Pf growth 96h | Cycloheximide cs | Shiga inhibitor | HCMV antiviral
O=C(/C(=C/O)N=Nc1ccccc1)c1cccs1 | ? | - | 39.0 | - | ?
CC1CCCCN1C(=O)Cn1ncc2c3ccccc3n(Cc3ccccc3F)c2c1=O (configuration not stated) | . | . | . | . | -
O=C1CCCN1c1ccc(CNS(=O)(=O)c2ccc(F)cc2)cc1 | - | . | 14 | - | ?
Cc1ccc2[nH]c3c(c2c1)CCCC3C(N)=O (configuration not stated) | - | - | - | - | -
CCOc1ccc(-c2noc(-c3cccnc3)n2)cc1OCC | ? | - | - | - | -
CCOc1ccc(CNCCCSc2nnnn2C)cc1OC | . | . | . | . | -
CCOc1ccc(OCC)c(Nc2nc3ccc(C(=O)c4ccccc4)cc3n3cnnc23)c1 | . | . | . | . | -
O=C(CC1CC2CCC1C2)N1CCN(S(=O)(=O)c2ccccc2[N+](=O)[O-])CC1 (configuration not stated) | ? | 10µM | . | . | -
Cc1cccc(-n2c(C)cc(C)c(C#N)c2=O)c1 | - | -[5.75 µM] | 17.0 | 88.2 | -
COCCNC(=O)c1ccc2c(c1)N(Cc1cccc(Cl)c1)C(=O)c1ccccc1S2=O (configuration not stated) | . | . | . | . | -
Cc1cccnc1NC(=O)Nc1ccc(Cl)cc1 | - | - | 25.2 | . | -
CCn1c(O)c(/C=C/C=C/C=Nc2ccccc2)sc1=S | - | - | - | - | -
CC(/C=N/NC(=O)c1cccs1)=C\c1ccccc1 | - | ? | 42 | 145 | -
CCOC(=O)c1cccc(-c2c(-c3ccccc3)ncc3cc(OC)c(OC)cc23)c1 | ? | ? | . | . | -
CC(NC(=O)COC(=O)CNC(=O)c1ccccc1Cl)C1CC2CCC1C2 (configuration not stated) | - | - | . | . | -
Cc1ccc(-c2nnc(NCc3nc4ccccc4[nH]3)c3ccccc23)cc1S(=O)(=O)N(C)C | 13.1µM | ? | - | - | -
CC(=O)Nc1ccccc1OCc1nnc(-c2ccc(Cl)cc2)o1 | - | - | 27.8 | - | -
Oc1ccc2c3c1OC1c4oc5ccccc5c4C[C@@]4(O)[C@@H](C2)N(CC2CC2)CC[C@]314 (some centres not stated) | . | . | . | . | -61.4
COC(=O)c1ccccc1NC(=O)Cn1c(=O)n(Cc2ccc(C(=O)NCc3ccc4c(c3)OCO4)cc2)c(=O)c2ccccc21 | . | . | . | . | -
CCOC(=O)Cn1c(-c2ccccc2)nc2ccccc2c1=O | ? | - | - | - | -94.7
Cc1ccc2oc(-c3ccc(NC(=O)CC(C)C)cc3)nc2c1 | - | - | 34.0 | 143.2 | -
COc1ccc(CC(=O)NNc2ncnc3c2cnn3-c2ccc(C)cc2)cc1OC | - | - | 15.3 | - | -
C=C[C@@H]1c2c(F)cccc2N(S(=O)(=O)c2ccc(C)cc2)[C@H](c2ccc(C(=O)OC)cc2)C1(C#N)C#N | 4.1µM | 12µM | . | . | -
Oc1ccc(CNc2cccc(C(F)(F)F)c2)c2cccnc12 | 10µM | ? | . | . | .
NC(=O)NC(=O)Cc1ccccc1 | - | ? | . | . | .
SMILES | Pf growth 48h | Pf growth 96h | Cycloheximide cs | Shiga inhibitor | HCMV antiviral
CCNC(=O)C1(C)CCCN(CC(=O)c2ccccc2OC)C1 (configuration not stated) | . | . | . | . | -
Cc1ccc(NC(=O)C(Cc2ccccc2)n2cccc2)c(C)c1 (configuration not stated) | . | . | . | . | -
COc1ccccc1OCCN(C#N)c1nc(N(C)C)nc(N(C)C)n1 | - | - | - | - | -
O=C(Nc1nc(-c2ccco2)c(-c2ccco2)s1)c1cnccn1 | ? | ? | . | . | -
Cc1cc(Nc2n[nH]c(N)c2C#N)ccc1F | - | - | - | - | -
O=C(NCc1cccc(Cl)c1)c1cc(COc2ccc3ncccc3c2)on1 | - | ? | - | - | ?
CCOC(=O)c1nn(-c2cc(C(=O)OC)cc(C(=O)OC)c2)cc1O | - | - | - | - | -
CCOc1ccc(NC(=O)Cn2nnc(C(=O)NCc3ccc(OC)cc3)c2N)cc1 | - | - | - | - | -
O=C(c1cccs1)N1CCn2c1nc1ccccc12 | - | - | 41 | 56 | -
O=C(NCc1cccc(Cl)c1)c1cccc(OC2CCN(C(=O)C3CC3)CC2)c1 | ? | ? | - | - | -70.2
O=C(OCC(=O)N1CCCCCC1)c1cc(S(=O)(=O)N2CCOCC2)ccc1F | . | . | . | . | -
CC1CC1C(=O)Nc1nc(-c2ccc(Cl)s2)cs1 (configuration not stated) | - | - | 38 | 131 | -
CCOc1ccccc1C(=O)N[C@H](C(=O)Nc1nc2c(s1)CCCC2)C(C)C | ? | ? | 21 | 38 | -
COCC1CCCCN1Cc1cn[nH]c1-c1ccc(OC)cc1OC (configuration not stated) | - | ? | - | - | -
O=C(COc1ccc(Cl)cc1Cl)Nc1c(-c2cccs2)nc2ccccn12 | - | - | 12.7 | - | -
Cc1cc(C)n(-c2nc(Nc3ccccc3C(F)(F)F)nc(-n3nc(C)cc3C)n2)n1 | 4.1µM | - | - | - | -98
CCCCC1=NN(C(=O)c2ccco2)C(O)(C(F)(F)F)C1 (configuration not stated) | - | - | - | - | -
C[C@H]1[C@@H](NC(=O)Nc2ccc3c(c2)OCO3)CC[C@@]23CCCN2C(=O)CCC[C@@H]13 | . | . | . | . | -92.3
CC(C)(C)C(=O)Nc1ccnc(-c2cccnc2)n1 | - | - | - | - | .
Cc1[nH]c2ccccc2c1/C=N/O | - | - | - | - | -
Cc1cc(=S)c2ccccc2[nH]1 | - | - | - | - | -
COc1ccc(NC(=O)CSc2nnc(NC(=O)Nc3ccc(OC)cc3)s2)cc1 | . | . | . | . | -
Cc1ccc(NC(=O)NCc2ccccn2)cc1Cl | - | - | 24.6 | 39.1 | -
ONC(=Nc1ccccc1)c1ccc(Cl)cc1 | - | - | - | - | -
Cc1ccc(CNC(=O)CN2C(=O)NC(C)(c3ccccc3Cl)C2=O)cc1 (configuration not stated) | ? | ? | - | - | -
SMILES | Pf growth 48h | Pf growth 96h | Cycloheximide cs | Shiga inhibitor | HCMV antiviral
Cc1ccc(NC(=O)NC2=N/C(=C(/C#N)C(=O)N3CCCC3)c3ccccc32)cc1 | - | ? | 20 | - | -
CC(=O)N1CCN(S(=O)(=O)c2cccc(C(=O)N(Cc3ccccc3)c3ccc(C)cc3)c2)CC1 | 5.86µM | ? | . | . | ?
CC1CCCN(CCC(=O)Nc2ccc3c(c2)CCC3)C1 (configuration not stated) | - | - | - | - | -
Cc1ccc(C)c(N2CCN(CCCNC(=O)c3ccc4nc(N5CCC(C)CC5)sc4c3)CC2)c1 | . | . | . | . | -
CCCNC(=O)C1CCC(Cn2c(=O)c3sccc3n(CC(=O)NCc3ccccc3)c2=O)CC1 (configuration not stated) | . | . | . | . | -
COc1cccc(CCNC(=O)c2cc(COc3cccc(OC)c3)on2)c1 | . | . | . | . | -
Cc1c(Cl)cccc1NC(=S)NNc1ncc(C(F)(F)F)cc1Cl | . | 9.3µM | - | - | -102
Cc1cc(C)c2c(-n3cccc3)c(C(=O)NCCCN3CCCCC3)sc2n1 | . | . | . | . | -
COc1ccc(CNC(=O)c2cc(-c3ccc(OC)c(OC)c3)nc3n[nH]c(-c4ccc(C)cc4)c23)cc1 | . | . | . | . | -97
O=C(CSCc1ccccc1Cl)Nc1ccc2c(c1)OCCO2 | - | - | 58 | 95 | -
COc1ccc(-c2[nH]ncc2CN2CCCN(c3ccccc3)CC2)c(F)c1 | - | - | - | - | -
COc1ccc(N2C(=O)c3ccccc3NC2c2ccc(OC)c(Cn3nnc4ccccc43)c2)cc1 (configuration not stated) | 11.7µM | 9.28µM | 21.5 | - | -
CN1C(=O)/C(=C/c2ccccc2F)Sc2ccc(C(=O)N3CCCC3)cc21 | ? | - | - | - | -
Cc1ccc(O)c(CNc2ccc(S(=O)(=O)Nc3nccs3)cc2)c1 | - | - | - | - | -

Screening data: PubChem BioAssay, National Center for Advancing Translational Sciences (NCATS)
